# Bioassay records from PubChem BioAssay.
# VDR inhibitor: inhibitors of human vitamin D receptor; VDR-SRC2-3 peptide fluorescence polarization, 2 h; 400,000 compounds, 0.93% hits; AID 504847; P11473; Potency, µM, for the others: max response, negative = inhibition, usual class: inhibitors; further: potency means the concentration at half of the fitted maximal effect
# Target sequence (P11473 whole entry, looked up): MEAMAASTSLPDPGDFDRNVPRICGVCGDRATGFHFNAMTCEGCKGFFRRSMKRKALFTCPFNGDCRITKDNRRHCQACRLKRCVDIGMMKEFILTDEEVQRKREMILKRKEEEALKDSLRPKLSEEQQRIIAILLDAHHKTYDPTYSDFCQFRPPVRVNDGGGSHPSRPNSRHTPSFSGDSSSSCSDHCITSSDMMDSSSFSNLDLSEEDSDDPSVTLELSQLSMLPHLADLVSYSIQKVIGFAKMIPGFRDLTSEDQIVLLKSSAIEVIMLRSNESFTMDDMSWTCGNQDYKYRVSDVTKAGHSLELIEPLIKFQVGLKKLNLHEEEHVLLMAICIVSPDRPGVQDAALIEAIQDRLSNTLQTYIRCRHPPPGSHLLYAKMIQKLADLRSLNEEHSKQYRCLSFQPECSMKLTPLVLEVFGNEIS
#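 Signal is fluorescence polarization, reporting how far test compounds block the interaction of VDR with the SRC2-3 coregulator peptide after a 2 h room-temperature incubation.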
# G9a inh: blocks human histone lysine methyltransferase G9a; 350,000 compounds, 8.8% hits; Potency, µM (series often up to 102 µM), inactives show at the highest dose activity, negative = inhibition, hits mostly inhibitors; Q96KQ7; G9a H3K9 monomethylation, AlphaScreen, 2 h; further: potency means the concentration at half of the fitted maximal effect; nearly all actives have a fitted effect of over 75% in size
#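 Using a bead-based AlphaScreen, monomethylated H3K9 product from 2 h room-temperature reactions (G9a 20 nM, peptide 500 nM, SAM 20 uM) was detected with 0.5 ug/mL rabbit anti-H3K9me1 antibody.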
# Sfp PPTase inh: blocks B. subtilis Sfp PPTase activity. Q9F4F7. Biochemical Sfp PPTase activity, qHTS. Potency, µM, for the others: largest response in the series, negative = inhibition, hits mostly inhibitors. 310,000 compounds, 3.5% hits. AID 1490;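 further: the enzyme is Sfp with the accession as filed and its product quenches rhodamine fluorescence; potency means the concentration at half of the fitted maximal effect; 0% = enzyme reaction without inhibitor and -100% = no enzyme wells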
#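 Fluorescence-quenching assay with 15 nM Sfp, 5 uM rhodamine-CoA and 12.5 uM BHQ-2-labelled ybbR peptide in pH 7.6 Hepes/MgCl2 buffer. Enzyme was pre-incubated with compound for 15 min at room temperature. Rate was taken from the 30-min fluorescence change (525/598 nm).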
# CCT modulator: modulators of cytosolic chaperonin (CCT/TRiC) activity. activity change, % (no concentration beside the values), hits read low. AID 651819. 360,000 compounds, 0.3% hits. purified chaperonin ATPase assay, HTRF ADP detection, 30 min; in the data active means activity change below about -30%
#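 First, chaperonin was dispensed at 40 nM or 20 nM final depending on batch activity. Next, compounds were pinned at 76 uM and ATP added at 10 uM. After 30 min at 37 °C, ADP detection reagents ran 30 min at ambient temperature.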
# Mm-Cpn inhibitor: inhibitors of Methanococcus maripaludis chaperonin TRiC (MmCpn); purified Mm-Cpn ATPase, ADP Transcreener TR-FRET; Potency, µM (doses to about 76.9 µM), for the others: at the top dose activity, negative = inhibition, actives largely listed as inhibitors; 330,000 compounds, 0.031% hits; AID 504842; further: potency means the concentration at half of the fitted maximal effect; nearly all actives have a fitted effect of over 80% in size
#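 Quantitative HTS used 25 nM Mm-CPN and 10 uM ATP in magnesium/KCl Tris buffer, pH 7.4, with 1 mM DTT. Hydrolysis ran 30 min at 37°C; ADP was read by HTRF.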
# PLK1 PBD block: blocks phosphopeptide binding to human PLK1 polo-box domain | 360,000 compounds, 2.8% hits | Plk1 PBD binding of FITC phosphopeptide, fluorescence polarization | P53350 | AID 720504 | Potency, µM, without a hit: max response, negative = inhibition, usual class: inhibitors; further: potency means the concentration at half of the fitted maximal effect; series mostly up to about 57 µM; nearly all actives have a fitted effect of over 65% in size
# Numbers without * were called inactive; ? = inconclusive; . = no result given; ! = not confirmed by another sample; [ ] = dose if it differs, or a comment. Sampled rows, rich in hits. Any-hit rate of the full collection: about 10%. Unless noted, the call rests on the fitted dose curve; in most records, active means well fitted curve in the direction sought with a large enough effect; inconclusive means small, poorly fitted or top-dose-only effect, or another doubt; inactive means no such curve, though single readings can be large; an effect the other way counts as inactive or inconclusive. Unless noted, on the % scale 0 is the no-effect control and ±100 the full control effect.
SMILES,VDR inhibitor,G9a inh,Sfp PPTase inh,CCT modulator,Mm-Cpn inhibitor,PLK1 PBD block
COc1cc2c(cc1OC)[C@@]13CCN4CC5=CCOC6CC(=O)N2C1[C@H]6[C@@H]5C[C@@H]43 (some centres not stated),-1%,-2%[2.33 µM],18%,.,.,.
CC[C@H](C)/C=C(C)/C=C/C1=CC2=C(Cl)C(=O)[C@@](C)(OC(C)=O)C(=O)C2=CO1,40µM*,.,.,0,.,1.1µM*
CC(C)(C)N1C(=O)NC(=O)/C(=C\c2ccc3c(c2)CCN3CCCCl)C1=O,4%,40µM*,?,1,-2%,?
O=C1C(Cc2cnc[nH]2)NC(=S)N1c1ccccc1 (configuration not stated),12%,50µM*,50µM*,-2,0%,-9%
C[C@H]1CC[C@H]2NCCN[C@H]2C1,3%,.,100µM*,-3,4%,-24%
CCOC(=O)[C@]12Cc3cc(C)ccc3[C@H]1N(CCC(=O)OC)C(=O)c1ccccc12,.,.,.,0,.,8.4µM*
CC(C)(C)c1ccc(OCC(=O)Nc2ccc(Cl)cc2C(=O)c2ccccc2)cc1,-15%,-27%[59 µM],.,.,.,.
COC(=O)[C@H]1C[C@H]2CC[C@H](O)C[C@H]2N1CC1CC1,.,.,12%,.,.,.
CCCCC/C=C\C/C=C\C/C=C\C/C=C\CCCC(=O)NCC(=O)O,40µM*!,12µM*!,79µM*!,.,.,.
O=C1NC(=O)N(c2ccc3c(c2)OCO3)C(=O)/C1=C/c1ccc(N2CCCC2)o1,8%,?,-9%,0,0%,71%
N#C/C(=C\c1ccc(O)c(O)c1)C(=O)NCCCNC(=O)/C(C#N)=C/c1ccc(O)c(O)c1,?,1.7µM*,.,.,.,.
Cc1cc(N2CCOCC2)ccc1/C=C1\C(=O)NC(=O)N(c2ccccc2)C1=O,?,-34%[12.7 µM],35µM*,0,1%,12µM*
COc1ccc(CN2C(=O)CC(=O)NC2=O)cc1,-22%,-15%,-4%,0,2%,-17%
O=C(N=Nc1c(O)[nH]c(=O)[nH]c1=O)C1COc2cc3ccccc3cc2O1 (configuration not stated),?,50µM*,56µM*,-4,3%,?
N#CC1=C(N)Oc2n[nH]c(-c3cccs3)c2C1c1ccsc1 (configuration not stated),8%,?,-3%,0,0%,27µM*
Cc1cc(C=C2C(=O)NC(=O)NC2=O)c(C)n1-c1cccnc1,-5%,-13%[12.7 µM],-13%,-1,0%,?
CCCCCCCCCC(=O)O[C@H]1CC[C@H]2[C@@H]3CCC4=CC(=O)CC[C@@H]4[C@H]3CC[C@]12C,-12%,40%[59 µM],-28%,.,.,.
Nc1c2c(nc3sc4c(c13)CCCC4)CCCCC2,-2%,?,-17%,0,-2%,-9%
COc1ccc(/C=C2/C(=O)NC(=O)N(Cc3ccco3)C2=O)cc1,.,10µM*,?,.,-1%,.
C[C@@H]1O[C@@H](O[C@H]2C[C@@H](O)[C@]3(CO)[C@H]4[C@H](O)C[C@]5(C)[C@@H]([C@@H]6COC(=O)C6)CC[C@]5(O)[C@@H]4CC[C@]3(O)C2)[C@H](O)[C@H](O)[C@H]1O,.,23%[12.7 µM],.,.,.,.
CC1(O)C[C@]2(C)N(O)C3CCCC[C@@H]3N2O1 (some centres not stated),10%,?,-10%,0,0%,-11%
COc1ccc2c(c1)CC1(CN2C)C(=O)NC(=O)N(c2ccc(C)cc2)C1=O (configuration not stated),7%,?,-5%,-7,0%,-14%
C[C@]12CC[C@@H]3c4ccc(O)cc4CC[C@H]3[C@@H]1C[C@@H](O)[C@@H]2O[C@@H]1O[C@H](C(=O)O)[C@@H](O)[C@H](O)[C@H]1O,-8%,?,-19%,-1,-20%[15.4 µM],-12%
NC(N)=Nc1ccc2[nH]c3c(c2c1)C[C@]1(O)[C@@H]2Cc4ccc(O)c5c4[C@]1(CCN2CC1CC1)[C@@H]3O5,6%,.,-22%,.,.,.
CCCCCCCCCC[Si](C)(C)CCC(=O)NC(Cc1ccc(C)cc1)c1ccccc1 (configuration not stated),12%,43%[59 µM],.,.,.,.
C[C@@H](Cc1cccc(C(F)(F)F)c1)NCCCc1ccccc1,-20%,.,-21%,.,.,.
CC1=CC(=O)C2=C(C)C[C@@H](O)[C@@H]3[C@@H](OC(=O)[C@H]3C)[C@H]12,6%,23%[21.5 µM],5%,.,.,.
Clc1ccc(OCC#CCN2CCCCCC2)cc1,-3%,?,-28%,-3,-4%,-10%
